Laboratory results published in PubChem BioAssay (NCI).
Compounds without any hit were thinned out: in the full panel of roughly 83,000, 20% have a hit.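 Percent growth is the endpoint: 0 to 100 indicates growth inhibition (40 means 60% inhibition), 0 means no net growth, and negative values indicate cell death.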 A number with no mark means an inactive call. Activity calls are given as the source filed them. Rule for the calls: active = growth percent below 10; inactive = the rest.

Legend:
Assay in all cases: NCI-60 one-dose screen, 48 h (100 = growth as untreated, 0 = no growth, -100 = all killed)
Conditions in all cases: 10 µM unless noted
HCT-15 colon = system: HCT-15 colon
HT29 colon = system: HT29 colon
SNB-75 CNS = system: SNB-75 CNS
SNB-19 CNS = system: SNB-19 CNS
PC-3 prostate = system: PC-3 prostate
SK-MEL-5 melanoma = system: SK-MEL-5 melanoma
UACC-62 melanoma = system: UACC-62 melanoma
LOX IMVI melanoma = system: LOX IMVI melanoma
SK-MEL-28 melanoma = system: SK-MEL-28 melanoma
U251 CNS = system: U251 CNS

SMILES	growth (HCT-15 colon)	growth (HT29 colon)	growth (SNB-75 CNS)	growth (SNB-19 CNS)	growth (PC-3 prostate)	growth (SK-MEL-5 melanoma)	growth (UACC-62 melanoma)	growth (LOX IMVI melanoma)	growth (SK-MEL-28 melanoma)	growth (U251 CNS) [%]
Clc1ccc(Sc2cnc(-c3ccccc3)o2)cc1	103%	105%	92.6%	88.4%	104%	97.8%	102%	97.3%	102%	–
CS(=O)(=O)Nc1cc(-c2ccc3ncnc(Nc4c(Cl)ccc5c4OCO5)c3c2)cnc1Cl	-18% (active)	-12.9% (active)	-19.5% (active)	-4.15% (active)	2.75% (active)	-93% (active)	-52% (active)	-51.2% (active)	-6.42% (active)	–
Cn1c(-c2ccc(Br)cc2)c(O)c(=O)c2c(F)cccc21	23.9%	36.6%	92.2%	52.8%	105%	54.2%	37.6%	40.2%	67.2%	–
Clc1ccc2c(c1)N(c1ncnc3ccc(-c4cnc5[nH]ncc5c4)cc13)CC2	25%	19.3%	-16.8% (active)	42.8%	23.8%	46.5%	8.23% (active)	18.4%	44.1%	–
CCOC(=O)CSc1ncnc2c1c(-c1ccccc1)c(-c1ccccc1)n2-c1ccc(C)cc1	106%	63.9%	87.8%	63.4%	51.9%	–	57.1%	78.4%	87.6%	49.1
COc1cc2c(c(OC)c1OC)-c1ccc(OC)c(=O)cc1[C@@H](NC(=O)CCl)CC2	7.81% (active)	4.97% (active)	78.9%	39.1%	22.8%	-73.7% (active)	20.8%	-18.2% (active)	47%	–
C#Cc1cccc(Nc2ncnc3ccc(-c4cnc(N)nc4)cc23)c1	23.1%	48%	6.34% (active)	47.2%	27.1%	32.7%	24.8%	22.2%	38.1%	–
CNC(=O)c1c(NC(=O)c2ccc(C(F)(F)F)cc2)sc2c1CCC(=O)C2	-54.1% (active)	5.12% (active)	-17.4% (active)	2.58% (active)	-30.9% (active)	–	-29.1% (active)	–	4.24% (active)	–
O=C1c2cc(Cl)ccc2S(=O)(=O)c2c(NCCCNCCO)nc3ccccc3c21	-65.4% (active)	-78.8% (active)	32.6%	56.4%	-14.2% (active)	11.3%	2.05% (active)	-76.8% (active)	6.11% (active)	–
CCOC(=O)CNP(=O)(OC[C@@H](Cc1ccccc1)NC(=O)c1cc2ccccc2s1)Oc1ccccc1 (stereo partly drawn)	43.5%	57.2%	35.2%	–	85.5%	88.2%	71.4%	76.2%	77%	66.5
